S1P2 antag: antagonists of human S1P2 receptor. cell-based S1P2 antagonist assay, inhibition at 5 uM. O95136. AID 736. inhibition, % at 5 µM. 0.21% of 97,000 active; in the data active = inhibition above about 45%;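 note: CRE beta-lactamase reporter cells expressing human S1P2 stimulated with S1P; 0% = agonist at EC80 alone and 100% = agonist plus reference antagonist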
Target sequence (O95136 whole entry, looked up): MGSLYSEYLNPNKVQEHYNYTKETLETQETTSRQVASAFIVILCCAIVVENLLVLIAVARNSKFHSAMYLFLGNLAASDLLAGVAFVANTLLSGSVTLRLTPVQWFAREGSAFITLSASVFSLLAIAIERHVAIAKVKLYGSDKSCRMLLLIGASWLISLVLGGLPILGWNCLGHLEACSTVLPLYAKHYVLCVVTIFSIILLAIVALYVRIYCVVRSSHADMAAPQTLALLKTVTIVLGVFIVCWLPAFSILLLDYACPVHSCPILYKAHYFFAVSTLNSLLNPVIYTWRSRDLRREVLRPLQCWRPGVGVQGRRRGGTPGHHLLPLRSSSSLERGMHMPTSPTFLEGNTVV
GALR2 agonist: activates the human galanin receptor 2; O43603; GALR2-expressing cells, agonist activation read-out; activation, % (concentration not given with the values); 0.48% of 140,000 active; in the data active = activation above about 5%, passing the limit was not always enough;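 note: 0% = vehicle buffer wells and 100% = reference agonist at full effect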
S1P2 ag: S1P2 (human) receptor agonism | O95136 | S1P2-expressing cell line, agonist reporter read-out | activation, % at 4.5 µM | 0.46% of 97,000 active | AID 729; in the data active = activation above about 16%;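 note: 0% = vehicle low control and 100% = maximal reference agonist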
GALR2 blocker: GALR2 (human) receptor antagonism; O43603; GALR2-expressing cells, antagonist mode; inhibition, % at 4 µM; 0.39% of 140,000 active; in the data active = inhibition above about 27%;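 note: cells stimulated with galanin 1-16 at roughly its EC80; 0% = agonist challenge control and 100% = basal control without agonist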
GALR2 ag confirm: confirmation of human galanin receptor 2 (GALR2) agonists | shares compounds with GALR2 agonist | GALR2-expressing cells, agonist activation | activation, % at 5.6 µM | 10% of 460 active | AID 864; in the data active = activation above about 8.4%;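 note: 0% = buffer-only vehicle wells and 100% = full reference agonist response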
BLA act counter: activates beta-lactamase reporter in GALR2 agonist counterscreen. activation, % at 5.6 µM. 10% of 460 active. shares compounds with GALR2 agonist. CHO NFAT-bla reporter, beta-lactamase FRET activation;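 active = activation above the screen-wide mean activation plus 3 SD, cut at about 8% in these data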;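 note: 0% = DMSO with PBS wells and 100% = thapsigargin positive control wells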
The depositor's hits bear a star; x = not tested or not shown. This is a sample that favours compounds with a hit; in the whole collection about 1.2% have one here.

SMILES	S1P2 antag	GALR2 agonist	S1P2 ag	GALR2 blocker	GALR2 ag confirm	BLA act counter
CC1CN(Cc2cc(=O)[nH]c(C(C)C)n2)CC(C)O1 (centres undefined)	-0.5	45.7*	-0.2	-10.6	-0.5	-0.4
CCOC(=O)c1ccc(NC(=S)N2CCSC2c2ccc(Cl)cc2)cc1 (centres undefined)	x	8.8*	x	-22.1	9.4*	18.1*
O=C(Nn1c(C2CCCCC2)nc2ccccc2c1=O)c1ccc([N+](=O)[O-])cc1	x	0.0	x	2.3	x	x
Cc1ccc(S(=O)(=O)NC(=O)NCc2ccc3c(c2)OCO3)cc1	16.4	152.3*	-4.6	-1.6	-0.4	-2.0
CN1CCc2c(sc3c2C(=O)NC(c2ccco2)N3)C1 (centres undefined)	1.6	1.6	0.8	-11.2	x	x
COc1ccc(-c2cc(C(=O)OC3CCOC3=O)c3ccccc3n2)cc1 (centres undefined)	6.7	-0.9	-4.8	-9.4	x	x
Cc1cc(=O)[nH]c(-n2nc(C)c(Oc3ccccc3O)c2C)n1	20.0	32.2*	-1.1	-30.5	27.4*	59.8*
COc1ccc(OC)c2sc(NC(=O)c3ccc(Br)s3)nc12	x	13.4*	x	15.3	-1.0	-1.9
Cc1ccc2nc(-c3ccc(NS(=O)(=O)c4ccccc4)cc3)sc2c1	x	11.0*	x	-8.3	0.2	2.1
O=C(O)C1CCN(S(=O)(=O)/C=C/c2ccccc2)CC1	-1.0	0.0	-5.2	0.7	x	x
COc1ccc(NCc2nnc(SCC(=O)c3ccc(OC)cc3)o2)cc1	-4.5	-2.8	-2.4	-1.3	x	x
COc1ccc(C2=NOC(C(=O)Nc3cc(Br)ccc3O)C2)cc1OC (centres undefined)	-10.7	20.8*	-3.7	-3.3	0.0	-2.4
CC(C)CCOC(=O)C1C(c2ccccc2)C(C(=O)O)C1c1ccccc1 (centres undefined)	-4.0	10.0	-4.8	-9.2	-0.4	0.2
Cc1ccc(C)c(S(=O)(=O)N2CC(=O)N(CCc3ccccc3)C(=O)C2)c1	x	0.3	x	0.9	x	x
COc1ccc(OC)c(C2=Nn3c(nnc3C3CCCCC3)SC2)c1	-34.6	-1.1	1.5	-10.7	x	x
C=CCNC(=O)c1c(N)n(-c2cccc(S(N)(=O)=O)c2)c2nc3ccccc3nc12	1.5	8.3	10.1	-5.9	1.9	5.6
COC(=O)C1=CN(CC2CCCO2)C=C(C(=O)OC)C1c1ccccc1C(F)(F)F (centres undefined)	2.1	11.9*	10.9	-7.9	2.7	8.1
O=C(Oc1ccc(Cl)c2cccnc12)C12CC3CC(CC(C3)C1)C2	x	1.5	x	-5.5	x	x
Cc1occc1-c1nnc(SCC(=O)Nc2nc(-c3ccccc3)cs2)o1	-12.7	18.8*	-8.5	4.2	0.4	-1.0
Cc1cc2nc(C3CCCN(C(=S)Nc4ccccc4C)C3)[nH]c2cc1C (centres undefined)	5.6	-0.4	-1.3	-2.1	x	x
Cc1nc(SCC(=O)NCCc2ccc(Cl)cc2)nc(C)c1C	4.6	-1.8	-6.9	1.0	x	x
CC(C)c1nnc(NC(=O)c2cccnc2)s1	-10.9	-2.0	-1.4	-7.4	x	x
O=C(NNc1ccc(C2CCCCC2)cc1)C(O)(c1ccccc1)c1cccs1 (centres undefined)	-9.0	12.8*	-3.1	8.1	-0.6	-2.4
COc1ccccc1N1CCN(C(=O)C2CC=CCC2C(=O)O)CC1 (centres undefined)	8.5	-0.1	-8.6	-2.5	x	x
CC1=CC2=NC(=O)/C(=C\c3cc(C)n(-c4ccc(F)cc4)c3C)C(=N)N2O1	x	11.7*	x	-10.8	7.8	10.6*
SMILES	S1P2 antag	GALR2 agonist	S1P2 ag	GALR2 blocker	GALR2 ag confirm	BLA act counter
O=C1CSC(=Nc2cc(Cl)ccc2Cl)N1	-0.8	27.4*	-7.0	15.1	-0.3	-1.4
Cn1nc(OC(=O)Nc2ccc(F)cc2)cc1C(F)(F)F	-1.7	62.3*	-6.5	-2.3	-1.2	-2.5
Nc1c(C(=O)NCc2ccco2)c2nc3ccccc3nc2n1CCc1ccc(F)cc1	-34.0	24.1*	13.1	-13.5	10.0*	18.3*
CC(=O)Nc1ccc(Sc2ncccc2C(=O)Nc2ccc(OC(F)(F)F)cc2)cn1	2.5	22.4*	-4.7	-38.2	15.8*	42.9*
COc1ccc(-c2ccc(C#N)c(SCC(=O)Nc3sc4c(c3C#N)CCC4)n2)cc1	-8.4	-0.7	-1.8	10.3	x	x
CCOC(=O)c1cc2nc(Nc3ccc(OC)cc3)sc2s1	-6.8	10.8	7.0	3.3	3.1	6.1
N#Cc1c(N)n(CCc2ccc(F)cc2)c2nc3ccccc3nc12	-30.0	15.0*	15.6	-18.8	4.0	9.4*
CCOC(=O)c1cnc2ccc(OCC)cc2c1N(C)Cc1ccccc1	x	1.2	x	-14.4	x	x
CN(Cc1nc(-c2ccccn2)no1)S(=O)(=O)c1ccccc1	23.5	10.3	-4.1	-9.6	-0.3	-1.6
